Test results taken from PubChem BioAssay.
The source made the active and inactive calls.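 The calls were made as follows, unless noted: active = thallium flux through the channel raised or lowered by more than 3 SD from vehicle-only wells, actives on both sides; inactive = the rest.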 Numbered stars: 1 amine (or outer) side, 2 acyl side, 3 side chain; on linkers, the order of the positions; unused ones are H or OH. Bridge positions count the residues as written; N and C are the ends. Square brackets hold non-standard residues; d marks the D form. Peptide text beside a SMILES is read from it. I, II: the chains in the order shown. Actinocin(9to1) = Cc1c2oc3c(C)ccc(C(=O)[*:1])c3nc-2c(C(=O)[*:2])c(N)c1=O; NMeV = CN[CH](C(=O)O)C(C)C; Sar = CNCC(=O)O

How the values were obtained:
[1] = liver-stage malaria parasite growth inhibition, primary screen, cell-based, HepG2, luciferase luminescence, HepG2 viability (AID 624349; in the data active = parasite load remaining mostly below about 12%, no sharp cut-off; inactive = mostly above about 10%;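 also: 100% = mean of DMSO negative control wells on the same plate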); conditions: P. berghei liver stage in HepG2, luciferase luminescence, concentration not given here; parasite load remaining: stronger effect = lower value; viability: measured here: HepG2 viability without parasites
[2] = Cy5 fluorescence interference with SSB-bound oligo, artefact control for HCV NS3 helicase inhibitor project, biochemical, NIH Clinical Collection, E. coli SSB (AID 743268; call rule not given here)
[3] = test system: Hepatitis C virus NS3 helicase; assay: HCV NS3 helicase inhibitors, primary screen, biochemical, fluorescence polarization, NIH Clinical Collection (AID 743270; call rule not given here); conditions: NS3 helicase binding to Cy5-dT15 DNA, stronger effect = higher value, concentration not given here
[4] = molecular target: Single-stranded DNA-binding protein (Escherichia coli (strain K12)) (UniProt P0AGE0); assay: E. coli SSB displacement from DNA, counter-screen for HCV NS3 helicase inhibitor project, biochemical, fluorescence polarization, NIH Clinical Collection (AID 743271; in the data active = inhibition above about 28%); conditions: stronger effect = higher value, concentration not given here
[5] = fluorescence interference in NS3h assay format, artefact control for HCV NS3 helicase inhibitor project, biochemical, NIH Clinical Collection (AID 743272; call rule not given here;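 also: HCV NS3 helicase with a Cy5 labelled single stranded DNA probe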); conditions: fluorescence interference counterscreen, stronger effect = lower value
[6] = test system: Neuropilin-2 / VEGF-C interaction (human); assay: inhibitors of NRP2–VEGF-C binding, biochemical, microplate binding format, z-score (AID 743281; call rule not given here); conditions: microplate NRP2/VEGF-C binding assay; stronger effect = lower value
[7] = modulation of C. elegans fzo-1 (AID 1259413; call rule not given here;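 also: fzo-1 mutant C. elegans worms in liquid wells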); conditions: C. elegans fzo-1 modulator screen, mean read-out; stronger effect = higher value
[8] = sensitizers of A549 cells to miR-34 induction, primary screen, imaging, A549 dox-inducible miR-34, nuclei and caspase counts (AID 1347080;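 active = compounds whose cell count with miR-34 switched on is under 0.7 times the count with it off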); conditions: A549 miR-34 inducible, Hoechst nuclei count, 48 h
[9] = viability rescue of complex I mutant cybrids, primary screen, cell-based, galactose medium, ATP luminescence (AID 1645843;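 active = z-score of at least 1.8 in each of two replicates, scored against plate mean and spread of sample wells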;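 also: positive z means more ATP and so rescue of galactose-driven cybrid death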); conditions: complex I mutant cybrid cells, 72 h, stronger effect = higher value
F380Y = assay: modulators of BK channel variants, profiling panel, selectivity assay, cell-based, U2OS BacMam, thallium flux, beta subunits (AID 1259406); conditions: at 30 µM;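 also: initial slope of Thallos dye fluorescence rise after thallium is added; log ratio against the mean of 0.3% DMSO vehicle wells on the same plate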
F380Y/beta1 = assay: as above; conditions: at 30 µM
F380Y/beta2Delta = assay: as above; conditions: at 30 µM
F380Y/beta4 = assay: as above; conditions: at 30 µM
[10] = molecular target: Calcium-activated potassium channel subunit alpha-1 (Homo sapiens) + Leucine-rich repeat-containing protein 26 (Homo sapiens) (UniProt Q12791+Q2I0M4); assay: as above; conditions: F380Y/Slo1WT/gamma1, at 30 µM
Sequence of Calcium-activated potassium channel subunit alpha-1 (Homo sapiens) + Leucine-rich repeat-containing protein 26 (Homo sapiens) (Q2I0M4 whole entry, looked up, one chain of several): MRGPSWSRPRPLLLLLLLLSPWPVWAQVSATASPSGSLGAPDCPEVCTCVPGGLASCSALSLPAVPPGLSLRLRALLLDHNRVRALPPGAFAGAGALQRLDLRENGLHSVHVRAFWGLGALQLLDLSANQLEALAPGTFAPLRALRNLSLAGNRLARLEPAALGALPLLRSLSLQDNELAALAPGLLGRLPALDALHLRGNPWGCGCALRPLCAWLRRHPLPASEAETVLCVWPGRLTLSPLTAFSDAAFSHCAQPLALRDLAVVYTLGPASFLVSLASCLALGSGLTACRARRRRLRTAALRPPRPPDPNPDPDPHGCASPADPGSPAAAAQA

R275C = assay: as above; conditions: at 30 µM
R275C/beta1 = assay: as above; conditions: at 30 µM
R275C/beta2Delta = assay: as above; conditions: at 30 µM
R275C/beta4 = assay: as above; conditions: at 30 µM
R275C/Slo1WT/beta2 = assay: as above; conditions: at 30 µM
[11] = survival rescue of mitochondrial mutant cells in low glucose, primary screen, MELAS cybrids, Rieske KO mouse fibroblasts, CellTiter-Glo (AID 1508586;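 active = mean z-score across replicates of 1.96 or higher in either the MELAS or the Rieske mutant cell line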;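 also: z relative to plate mean and SD of compound and empty wells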)
[12] = stronger effect = lower value, cell number ratio, induced over uninduced
[13] = measured here: relative caspase fold change +Dox/-Dox
[14] = measured here: total cells with miR-34 induction, stronger effect = lower value
[15] = measured here: total cells without miR-34 induction
[16] = MELAS cybrid survival, CellTiter-Glo 48 h, stronger effect = higher value
[17] = Rieske KO mouse fibroblast survival, CellTiter-Glo 72 h

CC1CC2C3CCC4=CC(=O)C=CC4(C)[C@@]3(Cl)C(O)CC2(C)C1(O)C(=O)CO (some centres not stated)
67.8%: viability [1]
1.07: fold change [8, 13]
active: log fold change Tl+ flux (F380Y/beta1) 0.0975 | log fold change Tl+ flux (R275C/beta1) 0.106
inactive: parasite load remaining [1] 68.1% | fluorescence ratio [2] 0.98 | inhibition [3] -0.22% | inhibition [4] -1.97% | fluorescence ratio [5] 0.95 | z-score [6] 0.0119 | mean signal [7] 282 | fold change [8, 12] 0.839 | z-score [9] 1.36 | log fold change Tl+ flux (F380Y) 0.104 | log fold change Tl+ flux (F380Y/beta2Delta) -0.00287 | log fold change Tl+ flux (F380Y/beta4) 0.0497 | log fold change Tl+ flux [10] 0.0373 | log fold change Tl+ flux (R275C) -0.0315 | log fold change Tl+ flux (R275C/beta2Delta) 0.0411 | log fold change Tl+ flux (R275C/beta4) 0.0585 | log fold change Tl+ flux (R275C/Slo1WT/beta2) 0.0245
7120: cell count [8, 14]
8490: cell count [8, 15]

CCCCCN=C(N)NN=Cc1c[nH]c2ccc(OC)cc12
3.78%: viability [1]
active: log fold change Tl+ flux (F380Y) 0.707 | log fold change Tl+ flux (F380Y/beta1) 0.869 | log fold change Tl+ flux (F380Y/beta2Delta) 0.585 | log fold change Tl+ flux (F380Y/beta4) 0.841 | log fold change Tl+ flux [10] 0.468 | log fold change Tl+ flux (R275C) 0.229 | log fold change Tl+ flux (R275C/beta1) 0.839 | log fold change Tl+ flux (R275C/beta4) 0.743 | log fold change Tl+ flux (R275C/Slo1WT/beta2) 0.7
inactive: parasite load remaining [1] 0.065% | fold change [8, 12] 1.42 | z-score [9] -1.88 | log fold change Tl+ flux (R275C/beta2Delta) -0.0142
18.5: cell count [8, 14]
13: cell count [8, 15]
1.01: fold change [8, 13]

Cc1c2oc3c(C)ccc(C(=O)NC4C(=O)NC(C(C)C)C(=O)N5CCCC5C(=O)N(C)CC(=O)N(C)C(C(C)C)C(=O)OC4C)c3nc-2c(C(=O)NC2C(=O)NC(C(C)C)C(=O)N3CCCC3C(=O)N(C)CC(=O)N(C)C(C(C)C)C(=O)OC2C)c(N)c1=O (configuration not stated) (I: TVP[Sar][NMeV] / II: TVP[Sar][NMeV]; ester I:1-I:C, II:1-II:C; linker I:N-II:N via Actinocin(9to1); configuration not given here)
inactive: fold change [8, 12] 1.02 | z-score [9] -1.86 | log fold change Tl+ flux (F380Y) -0.0282 | log fold change Tl+ flux (F380Y/beta1) 0.0244 | log fold change Tl+ flux (F380Y/beta2Delta) -0.0313 | log fold change Tl+ flux (F380Y/beta4) -0.0252 | log fold change Tl+ flux [10] -0.013 | log fold change Tl+ flux (R275C) -0.0516 | log fold change Tl+ flux (R275C/beta1) 0.0499 | log fold change Tl+ flux (R275C/beta2Delta) -0.00324 | log fold change Tl+ flux (R275C/beta4) 0.0337 | log fold change Tl+ flux (R275C/Slo1WT/beta2) 0.0757
1.2: fold change [8, 13]
2640: cell count [8, 14]
2570: cell count [8, 15]

CCN(CC)C(=O)[C@]1(c2ccccc2)C[C@@H]1CN
inactive: parasite load remaining [1] 94.6% | fluorescence ratio [2] 1.07 | inhibition [3] 1.98% | inhibition [4] -3.18% | fluorescence ratio [5] 1.06 | z-score [6] -0.224 | mean signal [7] 248 | z-score [11, 16] -0.406 | log fold change Tl+ flux (F380Y) 0.0604 | log fold change Tl+ flux (F380Y/beta1) 0.0284 | log fold change Tl+ flux (F380Y/beta2Delta) -0.038 | log fold change Tl+ flux (F380Y/beta4) 0.00308 | log fold change Tl+ flux [10] 0.0521 | log fold change Tl+ flux (R275C) -0.00612 | log fold change Tl+ flux (R275C/beta1) -0.0552 | log fold change Tl+ flux (R275C/beta2Delta) -0.0341 | log fold change Tl+ flux (R275C/beta4) 0.0155 | log fold change Tl+ flux (R275C/Slo1WT/beta2) 0.0022
71.3%: viability [1]
-0.158: z-score [11, 17]

O=C(O)Cc1ccc([N+](=O)[O-])cc1
inactive: fold change [8, 12] 0.849 | z-score [11, 16] -0.276 | z-score [9] 0.95 | log fold change Tl+ flux (F380Y) -0.0269 | log fold change Tl+ flux (F380Y/beta1) -0.0396 | log fold change Tl+ flux (F380Y/beta2Delta) -0.012 | log fold change Tl+ flux (F380Y/beta4) -0.00207 | log fold change Tl+ flux [10] -0.0215 | log fold change Tl+ flux (R275C) -0.0145 | log fold change Tl+ flux (R275C/beta1) -0.00497 | log fold change Tl+ flux (R275C/beta2Delta) 0.00238 | log fold change Tl+ flux (R275C/beta4) -0.00439 | log fold change Tl+ flux (R275C/Slo1WT/beta2) 0.0202
10100: cell count [8, 15]
-0.17: z-score [11, 17]
8560: cell count [8, 14]
0.69: fold change [8, 13]

Nc1ccc2cn[nH]c2c1
inactive: parasite load remaining [1] 61.3% | fluorescence ratio [2] 0.99 | inhibition [3] -1.09% | inhibition [4] -0.39% | fluorescence ratio [5] 0.98 | z-score [6] -0.807 | mean signal [7] 290 | fold change [8, 12] 0.924 | z-score [9] 0.52 | log fold change Tl+ flux (F380Y) -0.0182 | log fold change Tl+ flux (F380Y/beta1) -0.022 | log fold change Tl+ flux (F380Y/beta2Delta) 0.0231 | log fold change Tl+ flux (F380Y/beta4) -0.00919 | log fold change Tl+ flux [10] 0.0509 | log fold change Tl+ flux (R275C) -0.0141 | log fold change Tl+ flux (R275C/beta1) -0.000281 | log fold change Tl+ flux (R275C/beta2Delta) 0.0572 | log fold change Tl+ flux (R275C/beta4) -0.0327 | log fold change Tl+ flux (R275C/Slo1WT/beta2) 0.0188
8800: cell count [8, 15]
1.71: fold change [8, 13]
8130: cell count [8, 14]
64.9%: viability [1]

CCC(C)(C)N=C(NC#N)Nc1cccnc1
1.24: fold change [8, 13]
69.3%: viability [1]
inactive: parasite load remaining [1] 49.6% | fluorescence ratio [2] 0.95 | inhibition [3] -2.84% | inhibition [4] -3.54% | fluorescence ratio [5] 0.92 | z-score [6] -0.415 | mean signal [7] 201 | fold change [8, 12] 0.909 | z-score [9] 0.04 | log fold change Tl+ flux (F380Y) 0.00312 | log fold change Tl+ flux (F380Y/beta1) 0.00744 | log fold change Tl+ flux (F380Y/beta2Delta) 0.00568 | log fold change Tl+ flux (F380Y/beta4) 0.0162 | log fold change Tl+ flux [10] 0.00265 | log fold change Tl+ flux (R275C) -0.0443 | log fold change Tl+ flux (R275C/beta1) -0.0211 | log fold change Tl+ flux (R275C/beta2Delta) -0.00288 | log fold change Tl+ flux (R275C/beta4) 0.0126 | log fold change Tl+ flux (R275C/Slo1WT/beta2) -0.00574
10900: cell count [8, 15]
9920: cell count [8, 14]

O=C(O)COCCN1CCN([C@H](c2ccccc2)c2ccc(Cl)cc2)CC1
active: log fold change Tl+ flux (R275C/beta1) 0.122
inactive: parasite load remaining [1] 91.6% | z-score [6] -0.677 | mean signal [7] 261 | log fold change Tl+ flux (F380Y) 0.0476 | log fold change Tl+ flux (F380Y/beta1) 0.0381 | log fold change Tl+ flux (F380Y/beta2Delta) 0.0598 | log fold change Tl+ flux (F380Y/beta4) -0.027 | log fold change Tl+ flux [10] 0.0629 | log fold change Tl+ flux (R275C) -0.011 | log fold change Tl+ flux (R275C/beta2Delta) 0.083 | log fold change Tl+ flux (R275C/beta4) 0.0472 | log fold change Tl+ flux (R275C/Slo1WT/beta2) 0.0404
73.9%: viability [1]
